In PubChem BioAssay (NCI) one finds growth data, which are given here for eight compounds.

This is part of a sample that, as a whole, favours compounds with a hit. Of some 83,000 tested, about 20% had one in any assay.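 The endpoint reported here, percent growth, reads 100 for growth as untreated, 0 for no net growth and -100 for all cells dead.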 Values without a mark were called inactive. The source made the active and inactive calls. How the source made its calls: active means growth percent below 10; inactive means the rest.

Among the test systems are DU-145 prostate; K-562 leukemia; MALME-3M melanoma; MDA-MB-231 breast; RXF 393 renal; SF-268 CNS; SF-295 CNS; SF-539 CNS; UACC-257 melanoma; M14 melanoma; HCT-15 colon; HT29 colon; SNB-75 CNS; SNB-19 CNS; U251 CNS; PC-3 prostate; SK-MEL-5 melanoma; UACC-62 melanoma; LOX IMVI melanoma; SK-MEL-28 melanoma.
What all share (experiment): NCI-60 one-dose screen, 48 h (100 = growth as untreated, 0 = no growth, -100 = all killed)
Conditions in all cases: 10 µM unless noted

Take `O=S(=O)(Oc1ccc(-c2cn3ccoc3n2)cc1)c1cccc(C(F)(F)F)c1`: the growth was 101% with DU-145 prostate; 101% in the experiment with K-562 leukemia; 98.6% with MALME-3M melanoma; 102% in the experiment with MDA-MB-231 breast; 98.2% in the experiment on RXF 393 renal; 102% with SF-268 CNS. For the same compound, the growth is 90.4% in the experiment on SF-295 CNS; 94.3% in the experiment with SF-539 CNS; 101% with UACC-257 melanoma; 105% with M14 melanoma; 95.6% in the experiment on HCT-15 colon; 103% in the experiment with HT29 colon. Moreover, the growth in the experiment with SNB-75 CNS is 96.3%; in the experiment on SNB-19 CNS, 95.2%; with U251 CNS it was 101%; in the experiment with PC-3 prostate, 95.2%; in the experiment with SK-MEL-5 melanoma, 96.1%; with UACC-62 melanoma it was 86.5%. Besides, the values for the growth in the experiment with LOX IMVI melanoma and with SK-MEL-28 melanoma were 94.7% and 106%, respectively.

In the case of `Cc1c(C(=O)/C=C/c2ccc(Cl)cc2)nnn1-c1ccc2oc(=O)ccc2c1`, the growth with DU-145 prostate was 104%; in the experiment with K-562 leukemia, 83.4%; with MALME-3M melanoma, 98.8%; in the experiment with MDA-MB-231 breast, 94%; with RXF 393 renal, 86.5%; with SF-268 CNS, 102%. Moreover, the growth in the experiment with SF-295 CNS was 88.9%; in the experiment with SF-539 CNS it was 99.5%; with UACC-257 melanoma, 99.9%; in the experiment with M14 melanoma, 95.6%; in the experiment on HCT-15 colon, 87.3%; in the experiment on HT29 colon it was 101%. For the same compound, the growth with SNB-75 CNS was 104%; in the experiment with SNB-19 CNS, 96.3%; in the experiment with U251 CNS, 96.7%; with PC-3 prostate it was 92%; in the experiment on SK-MEL-5 melanoma it was 97.7%; with UACC-62 melanoma, 83.6%. Moreover, the growth is 80.7% in the experiment with LOX IMVI melanoma and 106% with SK-MEL-28 melanoma.

In the case of `C#C[C@]1(O)CC[C@H]2[C@@H]3CC=C4c5sc(N(C)c6ccccc6)nc5CC[C@]4(C)[C@H]3CC[C@@]21C`, the growth was 95.4% with DU-145 prostate; 2.88% (active) in the experiment on K-562 leukemia; 110% with MALME-3M melanoma; 98.6% with MDA-MB-231 breast; 75.8% in the experiment with RXF 393 renal; 88% in the experiment on SF-268 CNS. Also, the growth in the experiment on SF-295 CNS was 68.8%; in the experiment with SF-539 CNS it was 48.7%; with UACC-257 melanoma, 90.8%; in the experiment with M14 melanoma, 54.3%; in the experiment on HCT-15 colon, 27.8%; in the experiment with HT29 colon it was -3.51% (active). Also, the growth in the experiment on SNB-75 CNS is 99.8%; in the experiment on SNB-19 CNS it was 91.3%; with U251 CNS, 60.6%; with PC-3 prostate, 59.1%; in the experiment with SK-MEL-5 melanoma it was 87.3%; in the experiment on UACC-62 melanoma, 77%. For the same compound, the growth is 67.8% with LOX IMVI melanoma and 76.9% with SK-MEL-28 melanoma.

In the case of `Cn1cc(C2=C(c3coc4cc(Br)ccc34)C(=O)NC2=O)c2ccccc21`, the growth in the experiment with DU-145 prostate was 108%; in the experiment on K-562 leukemia it was 27.4%; in the experiment on MALME-3M melanoma, 104%; in the experiment on MDA-MB-231 breast it was 87.8%; in the experiment with RXF 393 renal, 66.3%; in the experiment with SF-268 CNS, 83.5%. Besides, the growth is 86.9% in the experiment on SF-295 CNS; 69.5% in the experiment with SF-539 CNS; 100% in the experiment with UACC-257 melanoma; 68.7% in the experiment on M14 melanoma; 37.3% with HCT-15 colon; 51.7% in the experiment with HT29 colon. Also, the growth in the experiment with SNB-75 CNS is 10.5%; in the experiment on SNB-19 CNS, 90.7%; in the experiment with U251 CNS, 83.7%; with PC-3 prostate it was 69.3%; with SK-MEL-5 melanoma, 89.6%; with UACC-62 melanoma it was 60.1%. Further, the growth with LOX IMVI melanoma is 69.2%; in the experiment with SK-MEL-28 melanoma it was 88.6%.

As for `C/C(=C(\c1ccc(O)cc1)c1ccc(OCCN2CCCCCC2)cc1)c1ccc(Cl)cc1`, the growth was -86.4% (active) in the experiment on DU-145 prostate; 5.91% (active) in the experiment with K-562 leukemia; -80.3% (active) in the experiment on MALME-3M melanoma; -85% (active) in the experiment on MDA-MB-231 breast; -87.4% (active) in the experiment on RXF 393 renal; -62.5% (active) in the experiment on SF-268 CNS. The growth in the experiment on SF-295 CNS was -93.7% (active); with SF-539 CNS, -91.8% (active); in the experiment with UACC-257 melanoma, -81.8% (active); in the experiment with M14 melanoma, -86.5% (active); with HCT-15 colon it was -88.7% (active); in the experiment on HT29 colon, -72.8% (active). Further, the growth with SNB-75 CNS is -77.9% (active); with SNB-19 CNS, -20.6% (active); with U251 CNS, -81.1% (active); in the experiment on PC-3 prostate it was -69.9% (active); with SK-MEL-5 melanoma, -96% (active); in the experiment with UACC-62 melanoma, -85.1% (active). Also, the values for the growth with LOX IMVI melanoma and in the experiment on SK-MEL-28 melanoma were -95.4% (active) and -84.1% (active), respectively.

On to `O=C(CCCCCCNC(=O)C(O)(O)C(F)(F)F)Nc1ncc(-c2ccccc2)s1`, for which the growth in the experiment on DU-145 prostate was 3.28% (active); with K-562 leukemia, 11.7%; in the experiment with MALME-3M melanoma it was 13.6%; in the experiment on MDA-MB-231 breast, 15.9%; in the experiment with RXF 393 renal, -48.5% (active); in the experiment on SF-268 CNS, 1.35% (active). The growth in the experiment with SF-295 CNS is -35.1% (active); in the experiment with SF-539 CNS, 13.9%; in the experiment on UACC-257 melanoma, 20.8%; in the experiment on M14 melanoma, 14.3%; with HCT-15 colon, 2.35% (active); with HT29 colon it was 4.15% (active). The growth was 35.1% with SNB-75 CNS; 6.24% (active) in the experiment with SNB-19 CNS; -62.6% (active) in the experiment with U251 CNS; 22.7% in the experiment with PC-3 prostate; -67.2% (active) with SK-MEL-5 melanoma; -76.6% (active) in the experiment on UACC-62 melanoma. Besides, the values for the growth in the experiment with LOX IMVI melanoma and in the experiment on SK-MEL-28 melanoma were -78.2% (active) and -19.6% (active), respectively.

For the compound `CC(O)c1cccc(/C(N)=N/C(N)=N/c2nc3ccccc3s2)c1` (stereo not given), the growth in the experiment on DU-145 prostate is 96.8%; in the experiment on K-562 leukemia it was 72%; in the experiment on MALME-3M melanoma, 97%; with MDA-MB-231 breast, 94.9%; in the experiment with RXF 393 renal, 104%; in the experiment on SF-268 CNS, 94.3%. Further, the growth in the experiment on SF-295 CNS was 86.7%; in the experiment on SF-539 CNS, 96.8%; in the experiment on UACC-257 melanoma, 103%; in the experiment on M14 melanoma it was 94.4%; in the experiment with HCT-15 colon, 56.7%; in the experiment on HT29 colon, 110%. Further, the growth is 80% with SNB-75 CNS; 89.3% in the experiment on SNB-19 CNS; 74.2% in the experiment with U251 CNS; 64.9% in the experiment on PC-3 prostate; 83.4% in the experiment with SK-MEL-5 melanoma; 87.8% in the experiment with UACC-62 melanoma. For the same compound, the growth in the experiment with LOX IMVI melanoma was 64.3%; in the experiment with SK-MEL-28 melanoma it was 100%.

Take `O=C(CCCCCC/C=C\c1csc(Br)n1)NO`: the growth with DU-145 prostate was 87.7%; with K-562 leukemia, 50.5%; in the experiment on MALME-3M melanoma, 66.7%; in the experiment on MDA-MB-231 breast, 98.4%; in the experiment on RXF 393 renal, 97%; in the experiment with SF-268 CNS, 108%. In addition, the growth with SF-295 CNS is 95.4%; in the experiment with SF-539 CNS, 78.9%; with UACC-257 melanoma it was 82%; in the experiment on M14 melanoma, 93.9%; with HCT-15 colon, 90.9%; in the experiment on HT29 colon, 84.5%. In addition, the growth was 64.8% with SNB-75 CNS; 97% in the experiment with SNB-19 CNS; 91.4% with U251 CNS; 82% in the experiment with PC-3 prostate; 97.1% in the experiment on SK-MEL-5 melanoma; 74.5% in the experiment with UACC-62 melanoma. For the same compound, the growth in the experiment with LOX IMVI melanoma is 70.1%; in the experiment on SK-MEL-28 melanoma it was 92.4%.
